# PubChem BioAssay (NCI)
# About 83,000 compounds went through this panel and 20% of them were active in at least one assay; those are over-represented in the sample as a whole.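 The endpoint reported here, percent growth, reads 100 for growth as untreated, 0 for no net growth and -100 for all cells dead.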 Active and inactive are the calls of the source. Rule for the calls: active = growth percent below 10; inactive = the rest.
# System: HL-60(TB) leukemia
# Test: NCI-60 one-dose screen, 48 h (100 = growth as untreated, 0 = no growth, -100 = all killed)
# Conditions: 10 µM unless noted
row,SMILES,growth
1,CN(C)CCNC(=O)c1ccc(-c2nc3ccc4[nH]ncc4c3c3c2CCC3)cc1,-18.8% (active)
2,C=CC(=O)N1CC=C(c2cc3c(N[C@H](C)c4ccccc4)ncnc3[nH]2)CC1,104% (inactive)
3,O=C(/C=C/c1cccc(Br)c1)c1cccc(OCCCCOc2cccc(C(=O)/C=C/c3cccc(Br)c3)c2)c1,95.3% (inactive)
4,CS(=O)(=O)c1ccc(-c2nc3ccccn3c2C=Nc2ccc(Cl)cc2)cc1,59.7% (inactive)
5,COc1cc(C(C)=C(c2ccc(OCCN(C)C)cc2)c2ccc(OCCN(C)C)cc2)ccc1F,105% (inactive)
6,CCNC(=O)Oc1ccc(/C(=C(/C)c2ccc(Cl)cc2)c2ccc(OCCN3CCCC3)cc2)cc1,56.2% (inactive)
7,CNC(=O)c1cc(-c2ccc(NC(=O)Nc3ccc(N4CCOCC4)c(C(F)(F)F)c3)cc2)nc2cccnc12,25.2% (inactive)
8,Cc1nc(/N=C(N)/N=C(\N)c2cccc(Br)c2)sc1C,12.4% (inactive)
9,O=c1c2cc(-c3ccc(F)cc3F)ccc2n(O)c(=O)n1-c1cccc(C(F)(F)F)c1,-50.2% (active)
10,C(=C(\C1=NCCN1)n1cnc2ccccc21)/c1cccc2ccccc12,71.6% (inactive)
11,COc1cc2cc(Oc3ccc(NC(=O)c4cc(C(F)(F)F)cc(C(F)(F)F)c4)cc3)c(C)nc2cc1OCCN1CCOCC1,89.4% (inactive)
12,C=C(C)[C@@H]1CC[C@]2(C(=O)ON)CC[C@]3(C)[C@H](CC[C@@H]4[C@@]5(C)C/C(=C/c6ccc(Br)cc6)C(=O)C(C)(C)[C@@H]5CC[C@]43C)[C@@H]12,43.6% (inactive)
13,CC1(C)CC[C@]2(C(=O)O)CC[C@]3(C)C(=CCC4[C@@]5(C)C[C@@H](O)[C@@H]6OC(c7cccc([N+](=O)[O-])c7)OC[C@@]6(C)C5CC[C@]43C)C2C1 (stereo not given in full),42.5% (inactive)
14,COc1cc(-c2nc(-c3ccccc3)[nH]c2-c2ccnc(NCCCNS(=O)(=O)c3ccc(C)cc3)n2)ccc1F,93.4% (inactive)
15,O=C1Nc2ccccc2/C1=C/c1ccc(OCC(=O)c2ccccc2)cc1,105% (inactive)
16,O=C1C(N2CCN(c3ccccc3)CC2)=C(Cl)C(=O)c2ncccc21,4.34% (active)
17,CNC(=O)Nc1ccc(Nc2cc(-c3ccc(-n4cccn4)cc3)[nH]n2)c(C)c1,92.7% (inactive)
18,ClC(Cl)c1nc(-c2cccs2)n2nc(-c3ccccc3)cc2n1,0.604% (active)
19,COc1ccc(CCN2C(=O)CSC2=S)cc1,54.6% (inactive)
20,NC(=O)c1c(NC(=O)c2ccc(C3CCCCC3)cc2)sc2c1CCC(=O)C2,7.79% (active)

row,SMILES,growth
1,CS(=O)(=O)c1nccc(-c2c(-c3ccc(F)c(OCc4ccccc4)c3)nc3sccn23)n1,5.59% (active)
2,CC(=O)OC[C@@]12Oc3c(cccc3-c3ccc(O)c4c3O[C@]3(COC(C)=O)C(=C4O)C(=O)C[C@H](C)[C@@H]3OC(C)=O)C(O)=C1C(=O)C[C@H](C)[C@@H]2OC(C)=O,-46.3% (active)
3,Cc1ccc(-n2cc(/C=N/NC(=O)c3nc(N)n[nH]3)c(-c3ccc(S(C)(=O)=O)cc3)n2)cc1,95.1% (inactive)
4,CNC(=O)c1cc(-c2ccc(NC(=S)Nc3cccc(C(F)(F)F)c3)cc2)nc2cccnc12,109% (inactive)
5,CN1CCN(Cc2ccc(/C=N/Nc3ccnc4cc(Cl)ccc34)cc2)CC1,72.4% (inactive)
6,O=C(CCN1C(=O)/C(=C/c2ccccc2)SC1=S)N1CCOCC1,89.3% (inactive)
7,CC(=C(c1ccc(OCCN2CCCC2)cc1)c1ccc(OCCN2CCCC2)cc1)c1ccc(Cl)cc1,-53.7% (active)
8,COc1ccc(CC(C)=C(c2ccc(OCCN3CCCC3)cc2)c2ccc(OCCN3CCCC3)cc2)cc1,-64.2% (active)
9,COc1cc(C(=O)C[n+]2ccc3ccccc3c2)cc(OC)c1OC,92.7% (inactive)
10,Cc1ccc2c(c1)C(=O)/C(=C/c1cccc(F)c1)S2,98.9% (inactive)
11,C#C[C@]1(O)CC[C@H]2[C@@H]3CC=C4c5sc(C6CC6)nc5CC[C@]4(C)[C@H]3CC[C@@]21C,58.8% (inactive)
12,O=C(O)CNS(=O)(=O)c1ccc(Oc2ccc(S(=O)(=O)NCC(=O)O)cc2)cc1,91% (inactive)
13,COc1ccc(-c2nn(-c3ccc(S(C)(=O)=O)cc3)cc2/C=N/O)cc1,103% (inactive)
14,COc1ccc2c(c1)Oc1nc(N)c(C#N)c(N)c1C2Sc1ccc(C)cc1 (stereo not given),-22.3% (active)
15,Cc1cc(=O)[nH]c(O)c1C#N,100% (inactive)
16,NS(=O)(=O)c1ccc(Nc2nc(Nc3ccccc3)nc3nnc(SCC(=O)NC4CCCCC4)n23)cc1,106% (inactive)
17,COc1cc2oc(-c3cccc(NC(=O)c4cc(NC(=O)[C@H](C)N)ccc4Cl)c3)cc(=O)c2c(OC)c1OC,97.2% (inactive)
18,Cc1cc2nc(C(Cl)Cl)nc(-c3cccs3)n2n1,-25.4% (active)
19,COc1cc(/C=C/C(=O)c2ccccc2)ccc1Oc1nc(NCCO)nc(N2CCOCC2)n1,81.6% (inactive)
20,COc1ccc(-c2nnc(SCc3ccc(O)c4ncccc34)o2)cc1,18.3% (inactive)
